Data from PubChem BioAssay AID651863 (Broad Institute, 2012).
Results with a measured potency or affinity are listed apart. Unmarked numbers belong to inactive results. Calls of active or inactive are those of the source.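 The calls were made as follows: active = compounds whose fitted half-maximal cell-killing dose is at most twice the top tested dose; inconclusive = flat curve with 30 to 70 percent signal loss, or poor fit; inactive = the rest.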

test: kidney cell line viability loss – HEK293T, luminescence plate reader, powder samples, set 4, cytotoxicity control, dose response (AID 651863); settings: CellTiter-Glo ATP luminescence, 48 h; series mostly up to 26 µM; activity change, negative = cytotoxicity: at the top concentration

In order of falling “activity change, negative = cytotoxicity” value:
1. C=CC(=O)NC[C@@H]1c2ccccc2CCN1C(=O)[C@@H]1CCCC[C@@H]1C(=O)O  23.2%
2. C[C@H](NC(=O)C1CCCC[C@H]1C(=O)O)c1ccccc1 (mixture of isomers)  21.3%
3. O=C(NCCCN1CCOCC1)c1ccccc1C(=O)NC[C@@H]1c2ccccc2CCN1C(=O)C1CCCCC1C(=O)O (some centres not stated)  21.1%
4. O=C(O)c1ccccc1C(=O)N1CCc2ccccc2C1CN1C(=O)c2ccccc2C1=O (configuration not stated)  19%
5. O=S(=O)(Nc1nc(NCC2CCCCC2)nc2ccccc12)c1ccccc1  14.8%
6. CCOC(=O)C(C(=O)OCC)c1nc(NS(=O)(=O)c2c(C)cc(C)cc2C)c2ccccc2n1  13.7%
7. O=C(O)/C=C\C(=O)N1CCc2ccccc2C1CN1C(=O)c2ccccc2C1=O (configuration not stated)  13.3%
8. O=C1c2ccccc2C(=O)N1C[C@@H]1c2ccccc2CCN1C(=O)C1CCCCC1  13.3%
9. Cc1cc(C)c(S(=O)(=O)Nc2cc(C(C(=O)OCc3ccccc3)C(=O)OCc3ccccc3)c(O)c3ccccc23)c(C)c1  13%
10. COC(=O)[C@@H]1CCCC[C@@H]1C(=O)N1CCc2ccccc2[C@@H]1CN1C(=O)c2ccccc2C1=O  12.2%
11. CC(C)CNc1nc(NS(=O)(=O)c2ccccc2)c2ccccc2n1  11.1%
12. O=C(O)[C@@H]1CCCN1C(=O)N1CCc2ccccc2[C@H]1CN1C(=O)c2ccccc2C1=O  10.4%
13. O=C(Cc1ccccc1)NC[C@@H]1c2ccccc2CCN1C(=O)[C@@H]1CCCC[C@@H]1C(=O)O  7.9%
14. Cc1cc(C)c(S(=O)(=O)Nc2nc(C(C(=O)OC(C)C)C(=O)C(F)(F)F)nc3ccccc23)c(C)c1 (configuration not stated)  7.01%
15. O=C(NC[C@@H]1c2ccccc2CCN1C(=O)[C@@H]1CCCC[C@@H]1C(=O)O)c1ccccc1  6.54%
16. COC(=O)CNc1nc(NS(=O)(=O)c2c(C)cc(C)cc2C)c2ccccc2n1  6.41%
17. Cc1ccc(S(=O)(=O)Nc2cc(C(C(=O)OC(C)C)C(=O)C(F)(F)F)c(O)c3ccccc23)c(C)c1 (configuration not stated)  5.36%
18. Cc1cc(C)c(S(=O)(=O)Nc2nc(NCCO)nc3ccccc23)c(C)c1  1.86%
19. O=C(O)C1CCCCC1C(=O)NCC1c2ccccc2CCN1C(=O)Cc1ccccc1 (configuration not stated)  -0.049%
20. Cc1cc(C)c(S(=O)(=O)Nc2nc(N(C)C)nc3ccccc23)c(C)c1  -0.85%
21. O=C(O)C1CCCCC1C(=O)N1CCCCC1CN1C(=O)c2ccccc2C1=O (configuration not stated)  -1.47%
22. C[C@@H](NC(=O)C1CCCC[C@H]1C(=O)O)c1ccccc1 (mixture of isomers)  -3.21%
23. O=C(O)CC(=O)N1CCc2ccccc2C1CN1C(=O)c2ccccc2C1=O (configuration not stated)  -4.51%
24. O=C(O)C1CCCCC1C(=O)N1CCc2ccccc2C1c1ccccc1 (configuration not stated)  -4.71%
25. Cc1cc(C)c(S(=O)(=O)Nc2cc(C(C(=O)OC(C)C)C(=O)C(F)(F)F)c(O)c3ccccc23)c(C)c1 (configuration not stated)  -5.11%
26. O=C(O)[C@H]1C2C=CC(C2)[C@H]1C(=O)N1CCc2ccccc2C1CN1C(=O)c2ccccc2C1=O (some centres not stated)  -5.44%
27. CCOC(=O)C(C(=O)OCC)c1cc(CN2C(=O)c3ccccc3C2=O)c2ccccc2n1  -6.23%
28. O=C(NCCc1ccccc1)c1ccccc1C(=O)NC[C@@H]1c2ccccc2CCN1C(=O)C1CCCCC1C(=O)O (some centres not stated)  -7.39%
29. Cc1ccccc1S(=O)(=O)Nc1cc(C(C(=O)OC(C)C)C(=O)C(F)(F)F)c(O)c2ccccc12 (configuration not stated)  -9.77%
30. O=C1c2ccccc2C(=O)N1C[C@@H]1c2ccccc2CCN1C(=O)OCc1ccccc1  -10.3%

With `Cc1ccc(S(=O)(=O)NC(=O)[C@@H]2c3ccccc3CCN2C(=O)[C@@H]2CCCC[C@@H]2C(=O)O)cc1` the outcome was “inactive”.
In the case of `O=C(O)[C@H]1CCCC[C@H]1C(=O)N1CCc2ccccc2C1CCN1C(=O)c2ccccc2C1=O` (some centres not stated), the outcome is reported as “inactive”.
